Source: PubChem
LANA-H2B inh = blocks KSHV LANA binding to histone H2A/H2B. cell-free LANA-H2A/H2B peptide, fluorescence polarization. inhibition, % (test concentration not listed). hit rate 0.6% among 320,000; in the data active means inhibition mostly above about 10%, no sharp cut-off; inactive means mostly below about 6.7%
HDAC3 inh = blocks human histone deacetylase 3. O15379. recombinant HDAC3, fluorogenic peptide/trypsin coupled, fluorescence. inhibition, % at 8.3 µM. hit rate 0.15% among 320,000. AID 2718; in the data active means inhibition above about 26%, passing the limit was not always enough; inconclusive means no clear call, values can overlap the other calls
Target sequence (O15379 whole entry, looked up): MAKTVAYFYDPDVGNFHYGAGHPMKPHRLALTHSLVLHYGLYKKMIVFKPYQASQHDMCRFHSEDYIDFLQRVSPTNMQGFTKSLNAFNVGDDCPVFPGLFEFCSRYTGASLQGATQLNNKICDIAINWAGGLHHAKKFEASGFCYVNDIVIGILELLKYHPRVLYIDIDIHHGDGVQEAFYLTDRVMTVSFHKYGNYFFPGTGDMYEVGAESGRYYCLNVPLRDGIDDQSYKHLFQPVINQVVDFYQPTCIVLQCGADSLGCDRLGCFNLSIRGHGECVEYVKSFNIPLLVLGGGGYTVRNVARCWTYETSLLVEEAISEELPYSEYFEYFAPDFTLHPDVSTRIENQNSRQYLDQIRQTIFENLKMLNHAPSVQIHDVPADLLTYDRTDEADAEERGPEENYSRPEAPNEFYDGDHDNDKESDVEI
CTSL1 counter = cathepsin L1 inhibition, PFM18AAP counter-screen; recombinant F. hepatica cathepsin L1, Z-Leu-Arg-MCA fluorescence; inhibition, % at 5.96 µM; hit rate 0.49% among 300,000; AID 1906;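 active means inhibition above the mean of all tested compounds plus 3 SD, set per screening campaign, cut at about 17% in these data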;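 further: 0% = plate median of test compound wells and 100% = 1 µM Z-Phe-Ala-diazomethylketone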
m5-HT2A agonist = activates the mouse 5-HT2A serotonin receptor | hit rate 0.66% among 360,000 | P35363 | CHO-K1 mHTR2A beta-arrestin complementation, luminescence; percent of 30 µM serotonin response | activation, % at 7.6 µM;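 active means activation above a run cutoff, the mean activation of all tested compounds plus 3 SD, cut at about 14% in these data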;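 further: 0% = plate median of compound wells and 100% = 30 µM serotonin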
OPRM1 ag = OPRM1 agonism in mouse HTR2A counterscreen | U2OS OPRM1 beta-arrestin PathHunter, luminescence; DMSO 0%, DAMGO 9.3 µM 100% | hit rate 5.3% among 2,300 | shares compounds with m5-HT2A agonist | activation, % at 9.3 µM;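 active means mean activation above the mean of DMSO-only wells plus 3 SD, cut at about 0.5% in these data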
HTR2A ag conf = mouse HTR2A agonism confirmed. shares compounds with m5-HT2A agonist. CHO-K1 PathHunter beta-arrestin recruitment, luminescence; DMSO 0%, 30 µM serotonin 100%. activation, % at 7.6 µM. hit rate 19% among 2,300;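 active means mean activation across triplicates above the hit threshold derived in the original primary screen, cut at about 15% in these data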
* hit, by the source's call; u = inconclusive; x = not tested or not shown. The list is not random: actives were taken first. Their share in the collection is about 1.7%.

SMILES	LANA-H2B inh	HDAC3 inh	CTSL1 counter	m5-HT2A agonist	OPRM1 ag	HTR2A ag conf
CCCC[C@@H]1CNC(=S)N1CCc1cccc(F)c1	1	3	3	15*	0	-3
O=C(Nc1ccn(CCCN2CCN(c3ncccn3)CC2)c(=O)n1)OCc1ccccc1	x	x	x	25*	0	29*
CCCCN(CC)CCCNC(=O)CC1Oc2ccccc2NC1=O (configuration not stated)	-5	-3	0	27*	-1	90*
COc1cc(C(=O)NCCCN2CCCC2=O)cc(Br)c1OCc1ccccc1	4	5	x	-5	x	x
COCCNC(=S)N(CCc1c(C)[nH]c2ccc(F)cc12)Cc1ccco1	3	8	-1	28*	0	-3
CC1CCCN(C2=C(Cl)C(=O)N(c3cccc(Cl)c3)C2=O)C1 (configuration not stated)	-1	-3	3	0	x	x
C=CCSc1nsc(NC(=O)Nc2ccc(F)cc2)n1	-2	-4	-2	17*	0.8*	29*
Cc1cccc(N(CC(=O)NCC2CCCO2)C(=O)CCC(=O)Nc2nccs2)c1 (configuration not stated)	3	1	0	8	x	x
OCCN1CCN(CC(O)COCC2COc3ccccc3O2)CC1 (configuration not stated)	-4	-4	9	3	x	x
Cc1ccc(Cn2cc(CN3CC(N4CCN(Cc5ccccc5F)CC4)CS3(=O)=O)nn2)cc1 (configuration not stated)	x	x	x	12	x	x
COc1cc(CN2CCN(Cc3c[nH]c4ccccc34)CC2CCO)cc(OC)c1 (configuration not stated)	-3	-1	x	19*	-1	5
COc1ccccc1C(CNC(=O)C1CC(=O)N(Cc2ccccc2)C1)N1CCCC1 (configuration not stated)	2	1	x	-3	x	x
CC(=O)C1=C(C)NC(=O)NC1c1ccc(Cl)cc1 (configuration not stated)	8	5	3	17*	-1	-3
Cc1ccc(S(=O)(=O)NC(=O)Nc2cccc(S(=O)(=O)N(C)C)c2)cc1	-6	2	x	17*	-1	0
Cc1ccccc1OCC(=O)NCC(c1cccs1)N1CCOCC1 (configuration not stated)	2	-1	-3	18*	0	-3
CCN1CCN(C(=O)c2ccc(Cl)c(S(=O)(=O)N(C)c3ccccc3)c2)CC1	0	2	x	0	x	x
C=CCOc1cccn2c(N(C)C(=O)c3ccccc3F)c(CC)nc12	x	x	x	16*	0	-2
O=C(NC(=S)NN1CCOCC1)c1cc(Br)ccc1Cl	-5	-10	x	5	x	x
CC(C)CC(=O)Nc1nnc(SCC(=O)NCc2ccc3c(c2)OCO3)s1	1	2	-2	15*	-1	-3
Nc1ncnc(N)c1N=Nc1ccccc1	1	-5	x	21*	-1	-2
Cc1ccc(S(=O)(=O)N(C)C)cc1NC(=O)C(C)N(C)CCOc1ccc(Cl)cc1 (configuration not stated)	0	3	-4	-16	x	x
COc1ccc(C(CC(=O)O)NS(=O)(=O)c2ccc3c(c2)NC(=O)CO3)cc1 (configuration not stated)	-4	0	-2	2	x	x
CC(C)CC(=O)Nc1ccccc1N1CCCC1	0	-7	0	-2	x	x
Cc1cc(C)nc(SCC(=O)Nc2ccc(S(=O)(=O)Nc3ncccn3)cc2)n1	-6	-13	-6	19*	-1	-4
CC(=O)Nc1ncc(Sc2ccc([N+](=O)[O-])cc2)s1	x	x	x	20*	0	-4
SMILES	LANA-H2B inh	HDAC3 inh	CTSL1 counter	m5-HT2A agonist	OPRM1 ag	HTR2A ag conf
Cn1nnnc1N=N/C(=N/Nc1ccccc1)c1ccccc1	-3	-14	2	16*	0	-4
Cc1cc(SCC(=O)c2ccc(Cl)cc2)nc(=O)[nH]1	-3	18	-3	0	x	x
Cc1ccn(CCNC(=O)C2CCC(=O)N(CCc3ccc(Cl)cc3)C2)n1 (configuration not stated)	2	-4	0	24*	0	-3
COC(=O)CNc1c(-c2ccccn2)nc2ccc(Br)cn12	6	-1	2	19*	-1	-4
C=CCN1C(=O)C(O)(CC(=O)c2ccc(N)cc2)c2ccccc21 (configuration not stated)	2	5	4	23*	-1	-4
O=C(CC1C(=O)NCCN1Cc1ccccc1C(F)(F)F)NCCn1cccn1 (configuration not stated)	3	-8	1	16*	0	0
CCN(CC)C(=O)CN(C#N)c1nc(NC(C)C)nc(NC(C)C)n1	4	0	-1	6	x	x
O=C(NCc1ccc(Cl)cc1)N1CCN(Cc2ccccc2)CC1	4	-5	-1	35*	0	6
COc1ccccc1N(CC(=O)NCc1ccccc1)S(=O)(=O)c1cccs1	x	x	x	-8	x	x
CS(=O)(=O)n1nc(-c2ccc(Cl)cc2)nc1N	5	16	0	0	x	x
CC(=O)Nc1nc(C)cs1	-2	-6	-4	16*	0	-1
O=C(Nc1cccc(OC(=O)c2ccc(Br)o2)c1)c1ccccc1	4	-1	-6	-1	x	x
COc1cc2c(cc1OC)CN(CC(=O)Nc1ccc(C)c(C)c1)CC2	4	5	-3	-11	x	x
CCOc1cccc(CN2CCC(Oc3ccc(C(=O)N4CCCC4)cc3)CC2)c1O	x	x	x	-3	x	x
COc1ccccc1N1C(=O)C(Cl)=C(Nc2ccccc2O)C1=O	x	x	x	1	x	x
Cc1ccc(C)c(N2CCN(C(=O)Cn3c(=O)oc4cc(S(=O)(=O)N5CCCC5)ccc43)CC2)c1	-6	-5	-1	29*	0	-2
Cc1ccsc1C(=O)N1CCN(C(=O)c2ccco2)CC1	4	0	x	17*	-1	-4
O=C(NCCCO)C(=O)NCC1OCCCN1S(=O)(=O)c1cccs1 (configuration not stated)	-1	-2	1	16*	0.9*	-1
O=C(NCC1CCCO1)NC1CCCCC1 (configuration not stated)	10	-5	-1	17*	-1	-4
O=C(c1cccc(C(=O)N(c2ccccn2)C2CCCCC2)c1)N(c1ccccn1)C1CCCCC1	-1	7	-2	30*	0	53*
CC(=O)N1CCc2cc(S(=O)(=O)NC(Cc3ccccc3)C(=O)O)ccc21 (configuration not stated)	-1	2	5	-1	x	x
COc1cc(OC)c(C(=O)NNC(=S)NC2CCCCC2)cc1OC	6	4	-1	0	x	x
COc1ccc2ccc(=O)oc2c1CC(=O)C(C)C	x	x	x	-3	x	x
